Results reported in PubChem BioAssay AID1672 (Johns Hopkins Ion Channel Center, 2009).
Hit rate of the full screen: of about 310,000 compounds, about 2,600 (0.84%) were called active.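 How the source made its calls: active means fluorescence ratio B-score at or below minus 3 SD of library scores, with starting-brightness B-score within 2 SD (cut at about -4.2 in these data); inactive means the rest.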 The entries come from a sample that favours actives as a whole.

What follows are molecules tested against Inward rectifier potassium channel 2 (Mus musculus) (UniProt P35561) (assay: blocks the mouse Kir2.1 inward-rectifier potassium channel (AID 1672;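 further: channel flux triggered by added potassium and thallium sulfate stimulus; B-score of peak minus minimum fluorescence over baseline after thallium stimulus; more negative B-score means stronger Kir2.1 block with less thallium influx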)). Details: HEK293-Kir2.1, FluxOR thallium flux fluorescence; at 10 µM; stronger effect = lower value.
Chain of Inward rectifier potassium channel 2 (Mus musculus) (P35561 whole entry, looked up): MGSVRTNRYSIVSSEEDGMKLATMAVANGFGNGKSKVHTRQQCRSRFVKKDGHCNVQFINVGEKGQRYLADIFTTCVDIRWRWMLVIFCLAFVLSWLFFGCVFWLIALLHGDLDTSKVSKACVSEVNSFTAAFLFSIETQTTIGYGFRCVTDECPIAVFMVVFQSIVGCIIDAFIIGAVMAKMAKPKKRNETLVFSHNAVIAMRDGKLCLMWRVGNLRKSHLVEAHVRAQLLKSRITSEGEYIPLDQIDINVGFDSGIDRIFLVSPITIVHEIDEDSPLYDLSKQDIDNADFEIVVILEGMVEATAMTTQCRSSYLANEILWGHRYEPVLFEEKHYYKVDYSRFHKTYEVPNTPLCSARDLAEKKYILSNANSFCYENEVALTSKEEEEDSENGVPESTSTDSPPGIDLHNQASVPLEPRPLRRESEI

B-score, active:
C[C@@H](NC(=O)OC(C)(C)C)c1nnc(S(=O)(=O)Cc2ccccc2)o1 -6.48, CC(=O)Nc1ccc(SCC(=O)Nc2ccccc2Oc2ccccc2)cc1 -6.89, COc1ccc(F)c(-c2nc(CN3CCC(c4ccccc4)CC3)c(C)o2)c1 -6.63, COc1ccc(N2CCC(CNC(=S)Nc3c(C)cccc3C)C2)cc1 (configuration not stated) -6.34, CSc1c(SCc2ccccc2)cnn(Cc2ccccc2)c1=O -5.77, Cc1cc2oc3ccc(NCCC4CCCN4C)cc3c(=O)c2cc1C (configuration not stated) -7.66, O=C1Nc2cc(C(=O)N3CCC(N4CCCCC4)CC3)ccc2S/C1=C\c1ccccc1 -5.53, O=C(NC(Nc1nc2ccc([N+](=O)[O-])cc2s1)(C(F)(F)F)C(F)(F)F)c1ccccc1 -10.5, COc1ccccc1CCNS(=O)(=O)c1cc2c3c(c1)C(C)C(=O)N3CCC2 (configuration not stated) -5.71, CC(NC(=O)CCCC1CCCCC1)c1ccc(S(N)(=O)=O)cc1 (configuration not stated) -5.32, COc1cc(S(=O)(=O)N2CCN=C2c2ccccc2)ccc1Cl -5.41, CC1(C)NC(=O)N(CCOc2cccc(Oc3ccccc3)c2)C1=O -4.68, O=C(Nc1cccc(-c2cccc(Cl)c2)c1)C1CCN(C2CCC2)CC1 -4.84, CC(C)(c1ccccc1)c1ccc(OCCN2CCCC2)cc1 -6.84, COc1ccc(CCNCc2c(-c3ccccc3)n(C)c3ccccc23)cc1 -10.9, CN(C)CCOc1ccc(Cl)cc1C(C)(C)C -4.91, O=C(CSc1nnc(-c2cccs2)n1Cc1ccco1)c1ccc2c(c1)OCO2 -4.78, COc1ccc(/C=C/CN2CCCC(C(=O)c3cc(F)ccc3F)C2)cc1 (configuration not stated) -4.21, Cc1cc(OCCN2CCCC2)cc(C(C)C)c1 -4.28

B-score, inactive:
COc1cccc(CNCc2ccc3c(c2)OCO3)c1 0.44, Cn1c(-c2ccco2)nc2cc3ccccc3cc21 0.04, O=C(COC(=O)c1ccc(F)cc1)Nc1nc2ccc([N+](=O)[O-])cc2s1 -0.31, CC(C)CN(C(=O)c1ccc2c(c1)OCO2)C1CCS(=O)(=O)C1 (configuration not stated) -2.25, CSc1nc2ccccc2c(=O)n1Cc1ccc(F)cc1 -0.15, Cc1ccc(S(=O)(=O)N2CCN(C(=O)Cc3sc(C)nc3-c3ccc(F)cc3)CC2)c(C)c1 -0.03, COc1ccccc1CCC(=O)OCC(=O)N1CCN(S(=O)(=O)c2ccc(C)cc2C)CC1 -0.28, CC12CCC(=O)N1C(C(=O)NCCN1C(=O)S/C(=C\c3ccccc3F)C1=O)CS2 (configuration not stated) 1.85, O=C(Nc1ccccc1)N1CCN(Cc2ccccc2)CC1 0.76, COc1ccnc2c1c(=O)n(Cc1cccc(F)c1)c(=O)n2C 0.78, O=C(NCc1ccncc1)c1ccc(NS(=O)(=O)c2cccc([N+](=O)[O-])c2)cc1 0.45, COc1ccccc1NS(=O)(=O)c1ccc(C)c(C(=O)NCC(c2ccco2)N(C)C)c1 (configuration not stated) -0.98, O=C1CSC(c2ccccc2)N1c1nc(-c2ccc(Cl)cc2Cl)cs1 (configuration not stated) 0.4, O=[N+]([O-])c1ncc(Br)cc1Nc1ccccc1 0.16, [O-][n+]1ccc(OCc2ccccc2)cc1 0.47, CCCCn1c(N)c(N(CC(C)C)C(=O)c2ccc(-n3c(C)ccc3C)cc2)c(=O)[nH]c1=O -1.14, CC(C)(C)N(CC#CCC(O)(c1ccccc1)C1CCCC1)CCO (configuration not stated) -0.14, COc1ccc(-c2nnc(SCC(=O)Nc3cccnc3Cl)n2C)cc1 -1.29, CCCCCCCCCCCCN1[C@@H](CC(C)=O)c2cc(F)cc(F)c2S1(=O)=O 1.64, Cc1ccc(S(=O)(=O)N2CCC(C(=O)NCCC3=CCCCC3)CC2)cc1C 0.61, c1ccc(Cc2ccc(OCCn3ccnc3)cc2)cc1 -1.84, COc1cc(/C=N/Nc2ccc(C)cc2)cc(Br)c1O -0.11, O=C(N/N=C/c1cc(Br)c(O)c([N+](=O)[O-])c1)C(O)(c1ccccc1)c1ccccc1 1.06, CC(CCc1ccc(O)cc1)NCc1ccc(Cl)cc1Cl (configuration not stated) -1.22, O=C(CCl)NNc1nc(-c2ccccc2)c2cc(Cl)ccc2n1 0.44, O=C1CC2(CCN(C(=O)COc3ccc(F)cc3)CC2)Oc2ccccc21 -0.48, Cc1cc(C)c(C)c(S(=O)(=O)Nc2cccnc2)c1C -0.73, CC(=O)c1ccc(S(=O)(=O)NC2CC(=O)N(c3ccc4c(c3)OCCO4)C2)cc1 (configuration not stated) 2.09, Cc1ccc(NC(=O)CSc2nc(=O)n(CCN(C)C)c3c2CCCC3)c(C)c1 -0.41, O=C(c1ccc(Cl)s1)N(Cc1nnc(-c2ccccc2Cl)o1)C1CC1 1.76, Cc1ccn2c(=O)c(NC(=O)c3cccc4ccccc34)c(C)nc2c1 -0.25, CCn1c(=N)n(CC(=O)c2cccc(OC)c2)c2ccccc21 -0.01, COc1ccc(S(=O)(=O)NCCc2c[nH]c3ccccc23)cc1OC -1.99, CCn1c2ccccc2c2cc(NC(=O)COC(=O)c3ccccc3Br)ccc21 1.33, COc1ccc(NC(=O)CCC(=O)N2CCN(S(=O)(=O)c3ccc(C)cc3)CC2)c(OC)c1 -0.19, Cc1nnc(SCC(=O)NCCOc2ccc(Cl)cc2)n1-c1ccccc1 -0.16, NC(=O)c1cc(S(=O)(=O)NCCCc2ccco2)cs1 -1.45, COc1ccc(CCNC(=O)C(=O)NCC2CCCN2S(=O)(=O)c2cccs2)cc1OC (configuration not stated) -0.91, CCOC(=O)c1c(C)[nH]c(C(=O)OCC(=O)N2CCCC2=O)c1C -0.25, O=C(Nc1ccc(-c2cscn2)cc1)C1CCCN(Cc2ccc(CO)o2)C1 (configuration not stated) -0.77, O=C(Nc1cccc2c1CCCC2)c1ccc(F)cc1 -0.09, Cc1cccc2c1N(CCOc1ccccc1)C(=O)C2=O -0.18, COc1cccc(CNC(=O)C(=O)NCCC2CCCCN2S(=O)(=O)c2ccc(C)cc2)c1 (configuration not stated) -0.02, CCOc1cc(N2CCOCC2)c(OCC)cc1NC(=O)COc1cccc(Cl)c1 -0.59, CCc1nc(SCC(=O)NNC(=O)c2ccc(C)cc2)c2ccccc2n1 -1.13, CC1CCN(c2ccc(-c3ccc(NC(=O)c4ccco4)cc3)nn2)CC1 2.11, CCOc1ccc(NS(=O)(=O)c2ccc(C(=O)NCC(c3ccccc3OC)N3CCCC3)cc2)cc1 (configuration not stated) -0.36, CCC(C(=O)OCCN(CC)CC)c1ccccc1 (configuration not stated) 0.4, CC(C)(C)NCC(O)COc1cccc2[nH]c(=O)[nH]c12 (configuration not stated) 1.46, COc1ccc(NC(=O)CN(C)C(=O)/C=C/c2cn(Cc3ccccc3)nc2-c2cccnc2)cc1 0.01, COc1ccc(F)cc1S(=O)(=O)NCC(c1ccc2c(c1)OCO2)N1CCN(C)CC1 (configuration not stated) -0.39, Cc1ccc(S(=O)(=O)NCCC(=O)NC2CCN(Cc3ccccc3)CC2)cc1 -1.38, CN(CC(=O)Nc1cccc(F)c1)C(=O)C1=COCCO1 -0.96, O=C(CCNC(=O)Cn1ccc2ccccc2c1=O)NCCC1=CCCCC1 -0.38, Cc1nnc(SCC(=O)N2CCOCC2)[nH]c1=O -0.42, Cc1ccc(C(=O)NNC(=O)C(C)Oc2ccc3ccccc3c2)o1 (configuration not stated) 0.32, CC1(C)C/C(=N/Nc2ccc([N+](=O)[O-])cc2[N+](=O)[O-])C(C)(C)O1 -0.99, O=C(CSc1nnc(-c2cccnc2)n1Cc1ccco1)c1ccc(Cl)c(Cl)c1 -0.81, CC(CN1CCCCC1)c1ccccc1 (configuration not stated) -0.88, CCOCCCNCc1cc(Br)ccc1OCC -0.16, Cc1ccc(-c2nn(-c3ccc(F)cc3)cc2C(=O)NCC(c2cccs2)N2CCOCC2)cc1 (configuration not stated) 1.38, Nc1ccc(C(=O)N2CCN(S(=O)(=O)c3ccc(Cl)cc3)CC2)cc1[N+](=O)[O-] 0.63, Cc1ccc(C(=O)NC2CCCC(C)C2C)cc1S(=O)(=O)N1CCCCC1 (configuration not stated) -1.83, CC(C)COc1ccc(C(=O)OCC(=O)NCCC2=CCCCC2)cc1 -0.32, CCN(CC(=O)Nc1ccc(NC(C)=O)cc1)C(=O)C1CC(=O)N(Cc2ccc(C)cc2)C1 (configuration not stated) 1.85, Cc1c(Cl)cccc1NC(=S)NCc1ccc2c(c1)OCO2 -1.74, O=C(CN1C(=O)c2ccccc2C1=O)NCc1ccc(C(=O)O)cc1 -0.03, O=C(Cc1ccc(S(=O)(=O)N2CCOCC2)s1)NCCOc1ccccc1F -0.88, CC1(C)Oc2ccc3ccc(=O)oc3c2/C(=N/O)C1=O -3.77, Cc1onc(-c2ccccc2Cl)c1C(=O)OCc1nnc(-c2ccccc2)o1 0.59, Cc1ccc(S(=O)(=O)NCCC(=O)NNC(=O)C2COc3ccccc3O2)cc1 (configuration not stated) -0.97, O=C(CSc1nnc(-c2cnccn2)n1Cc1ccco1)c1ccc(Cl)c(Cl)c1 0.04, Brc1cnc2ccccc2c1N1CCCCC1 0.77, CC(=O)c1sc(N)nc1C 0.05, COc1ccc(S(=O)(=O)N2CCCCC2)cc1NC(=O)c1cc([N+](=O)[O-])ccc1N1CCOCC1 -0.55, CCN1C(=O)[C@@H]2[C@@H](c3ccc(-c4cccc(Cl)c4)cc3)N3CCC[C@@]3(C(=O)OC)[C@@H]2C1=O 0, COC(=O)c1ccc(NS(=O)(=O)c2cc3c4c(c2)C(C)C(=O)N4CCC3)cc1 (configuration not stated) -0.99, O=C(COC(=O)c1cccs1)Nc1ccccc1Cl -0.93
